Test results from PubChem BioAssay (Tox21).
Results filed as inconclusive are left out. A call without a number means that no potency is given here. Active and inactive are the calls of the source. Unless noted, calls follow the shape of the full dose curve.

What was measured:
[1] = Nuclear factor erythroid 2-related factor 2/antioxidant responsive element (Nrf2/ARE) small molecule agonists: luciferase reporter gene qHTS assay in human keratinocytes (AID 1919969); also: nearly all actives have a fitted effect of over 35% in size; also: potency is read from the fitted curve at half-maximal effect
[2] = molecular target: KiSS-1 receptor (Homo sapiens) (UniProt Q969F8); assay: Human kisspeptin (KISS1R) small molecule agonists, calcium flux assay in KISS1R-HEK293 cells (AID 1920064; active = well fitted activation curve with a large enough effect in the repeat runs)
Chain of KiSS-1 receptor (Homo sapiens) (Q969F8 whole entry, looked up): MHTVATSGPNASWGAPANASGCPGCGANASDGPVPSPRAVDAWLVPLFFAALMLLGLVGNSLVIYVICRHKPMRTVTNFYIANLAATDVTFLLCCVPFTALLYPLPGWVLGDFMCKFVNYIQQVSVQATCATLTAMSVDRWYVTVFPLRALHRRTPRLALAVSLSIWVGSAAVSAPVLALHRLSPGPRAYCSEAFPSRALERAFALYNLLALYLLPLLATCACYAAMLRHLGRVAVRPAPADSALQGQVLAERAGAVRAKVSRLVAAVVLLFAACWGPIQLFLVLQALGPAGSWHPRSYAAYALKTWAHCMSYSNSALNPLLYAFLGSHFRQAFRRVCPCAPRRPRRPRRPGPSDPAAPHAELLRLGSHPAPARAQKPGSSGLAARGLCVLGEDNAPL
Summary of the method: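 Concentration-response testing used 15 concentrations in triplicate on human KISS1R-expressing HEK293 cells. Calcium-dependent fluorescence (Ex/Em 480/540) was followed kinetically for 3 min after compound transfer.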

[3] = G protein-coupled receptor (GPCR) small molecule agonists, calcium flux assay: HEK293 wild type cell line counter screen (AID 1920065)
Summary of the method: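 Fluorescence intensity signals activation. After overnight (18 h) culture and a 1 h calcium dye load at 37 C, compounds are added by pin tool and the plate read at 480/540 nm for 3 min in 1 s steps.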

[4] = p53 small molecule agonists, cell-based qHTS assay with human liver microsomes (AID 1963577)
Summary of the method: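 Cells carrying a p53-responsive bla reporter were rested 5 h (37 C, 5% CO2) before compound transfer. Human liver microsomes plus NADPH, 0.5 mg/mL final apiece, supplied metabolism during the 16 h 37 C exposure.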

[5] = p53 small molecule agonists, cell-based qHTS assay with rat liver microsomes (AID 1963578)
Summary of the method: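 Fluorescence from a beta-lactamase reporter under a p53 response element was measured after cells had been incubated 16 h at 37 C with test compound and rat liver microsomes plus NADPH (0.5 mg/mL final each).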

[6] = p53 small molecule agonists, cell-based qHTS assay with human liver microsomes: qHTS cell viability counter screen (AID 1963579); also: nearly all actives have a fitted effect of over 45% in size; also: potency is read from the fitted curve at half-maximal effect
Summary of the method: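 Seed p53RE-bla cells at 4,000 per well; incubate 5 h at 37 C; add compound, human liver microsomes and NADPH; incubate 16 h at 37 C; add CellTiter-Glo; after 30 min at room temperature, read luminescence.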

[7] = p53 small molecule agonists, cell-based qHTS assay with rat liver microsomes: qHTS cell viability counter screen (AID 1963580); also: nearly all actives have a fitted effect of over 45% in size
Summary of the method: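 Cytotoxicity counter screen: intracellular ATP measured by CellTiter-Glo luminescence in the same wells as the beta-lactamase reporter read, on HCT-116 p53RE-bla cells exposed 16 h at 37 C to compounds with rat liver microsomes and NADPH, each 0.5 mg/mL final.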

[8] = p53 small molecule agonists, cell-based qHTS assay: qHTS cell viability counter screen (AID 1963581); also: nearly all actives have a fitted effect of over 45% in size
Summary of the method: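 Luminescence from CellTiter-Glo, reflecting ATP content, serves as the cytotoxicity measure; it is taken after the 2 h reporter substrate step in HCT-116 p53RE-bla cells dosed for 16 h at 37 C.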

[9] = p53 small molecule agonists, cell-based qHTS assay (AID 1963582; active = well fitted activation curve with a large enough effect in the signal ratio in the repeat runs, not every such curve was filed as active; the % refers to the signal ratio)
Summary of the method: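 After plating, p53RE-bla cells sat 5 h in the incubator; compounds or DMSO vehicle were pinned in; a 16 h incubation at 37 C followed; FRET substrate was added and, 2 h later at RT, fluorescence was measured.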

[10] = molecular target: 5-hydroxytryptamine receptor 2A (Homo sapiens) (UniProt P28223); assay: 5-hydroxytryptamine receptor 2A (HTR2A) small molecule antagonists, cell-based qHTS assay (AID 1963586); also: nearly all actives have a fitted effect of over 45% in size; also: potency is read from the fitted curve at half-maximal effect
Chain of 5-hydroxytryptamine receptor 2A (Homo sapiens) (P28223 whole entry, looked up): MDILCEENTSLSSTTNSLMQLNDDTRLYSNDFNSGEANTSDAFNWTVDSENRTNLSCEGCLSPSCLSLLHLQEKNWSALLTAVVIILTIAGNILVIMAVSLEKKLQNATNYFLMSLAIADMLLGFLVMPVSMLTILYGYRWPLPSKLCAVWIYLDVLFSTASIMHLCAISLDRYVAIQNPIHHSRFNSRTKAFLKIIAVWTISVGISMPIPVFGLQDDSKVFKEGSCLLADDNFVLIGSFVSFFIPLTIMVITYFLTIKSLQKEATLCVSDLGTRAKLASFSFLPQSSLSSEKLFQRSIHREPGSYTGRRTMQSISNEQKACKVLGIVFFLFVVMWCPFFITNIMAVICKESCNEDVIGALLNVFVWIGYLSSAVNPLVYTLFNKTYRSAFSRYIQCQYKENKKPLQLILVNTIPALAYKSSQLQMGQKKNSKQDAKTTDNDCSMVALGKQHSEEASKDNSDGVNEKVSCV
Summary of the method: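 CHO cells stably expressing human HTR2A were plated for 18 h at 37 C, then loaded with calcium dye for 1 h. Compounds were preincubated 5 min at room temperature before DOI (4 nM solution) was added. Kinetic fluorescence was read for 3 min.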

[11] = molecular target: Muscarinic acetylcholine receptor M1 (Homo sapiens) (UniProt P11229); assay: Cholinergic receptor muscarinic 1 (CHRM1) small molecule antagonists, cell-based qHTS assay (AID 1963588); also: nearly all actives have a fitted effect of over 40% in size; also: potency is read from the fitted curve at half-maximal effect
Chain of Muscarinic acetylcholine receptor M1 (Homo sapiens) (P11229 whole entry, looked up): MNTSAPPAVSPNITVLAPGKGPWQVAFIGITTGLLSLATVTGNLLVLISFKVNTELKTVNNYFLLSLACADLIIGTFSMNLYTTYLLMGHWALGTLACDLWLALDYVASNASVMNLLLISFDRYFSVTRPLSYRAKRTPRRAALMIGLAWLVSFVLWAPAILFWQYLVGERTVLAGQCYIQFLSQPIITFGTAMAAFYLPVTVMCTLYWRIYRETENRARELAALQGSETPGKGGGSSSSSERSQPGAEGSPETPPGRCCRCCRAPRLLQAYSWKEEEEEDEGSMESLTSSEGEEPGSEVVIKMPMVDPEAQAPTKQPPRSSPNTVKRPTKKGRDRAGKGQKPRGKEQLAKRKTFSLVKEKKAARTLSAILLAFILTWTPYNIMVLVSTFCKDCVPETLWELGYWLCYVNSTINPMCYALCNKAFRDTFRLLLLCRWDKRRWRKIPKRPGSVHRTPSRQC
Summary of the method: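 Compounds were tested at 15 concentrations in three independent runs. Dye-loaded CHRM1-CHO cells were exposed 5 min at room temperature before stimulation by acetylcholine added at 50nM. Intracellular calcium was read kinetically on FDSS for 3 min.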

[12] = molecular target: Muscarinic acetylcholine receptor M1 (Homo sapiens) (UniProt P11229); assay: Cholinergic receptor muscarinic 1 (CHRM1) small molecule agonists, cell-based qHTS assay (AID 1963589); also: nearly all actives have a fitted effect of over 35% in size
Summary of the method: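 Fluorescent calcium dye reports M1 activation in stably transfected CHO cells. Compounds, 15 concentrations, added after 1 h dye loading at 37 C; kinetic reading at 1 sec intervals.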

[13] = molecular target: Beta-2 adrenergic receptor (Homo sapiens) (UniProt P07550); assay: Adrenergic beta2 receptor (ADRB2) small molecule antagonists, cell-based qHTS assay (AID 1963592); also: series mostly up to about 92 µM; nearly all actives have a fitted effect of over 50% in size
Chain of Beta-2 adrenergic receptor (Homo sapiens) (P07550 whole entry, looked up): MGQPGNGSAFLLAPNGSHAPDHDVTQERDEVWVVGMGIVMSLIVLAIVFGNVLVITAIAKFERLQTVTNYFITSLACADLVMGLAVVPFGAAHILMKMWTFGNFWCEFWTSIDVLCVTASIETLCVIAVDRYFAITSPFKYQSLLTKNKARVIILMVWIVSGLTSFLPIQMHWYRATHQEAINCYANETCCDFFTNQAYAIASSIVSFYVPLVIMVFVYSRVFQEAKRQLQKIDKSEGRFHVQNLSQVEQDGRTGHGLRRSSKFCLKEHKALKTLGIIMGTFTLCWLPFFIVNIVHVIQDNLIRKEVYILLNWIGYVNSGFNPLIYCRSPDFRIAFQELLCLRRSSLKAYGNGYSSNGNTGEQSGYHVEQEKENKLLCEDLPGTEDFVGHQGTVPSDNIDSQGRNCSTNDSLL
Summary of the method: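 Assay format: CHO-ADRB2 cells, 18-20hr seeding at 37C/5% CO2, then compound plus 1nM isoproterenol agonist mix for 0.5hr RT. Homogeneous time-resolved fluorescence cAMP detection after 1hr, expressed as 665/615 nm ratio.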

[14] = molecular target: D(2) dopamine receptor (Homo sapiens) (UniProt P14416); assay: Dopamine D2 receptor (DRD2) small molecule antagonists, cell-based qHTS assay (AID 1963595; active = well fitted inhibition curve with a large enough effect in the signal ratio in the repeat runs, with a control signal flat; the % refers to the signal ratio; also: potency is read from the fitted curve at half-maximal effect)
Chain of D(2) dopamine receptor (Homo sapiens) (P14416 whole entry, looked up): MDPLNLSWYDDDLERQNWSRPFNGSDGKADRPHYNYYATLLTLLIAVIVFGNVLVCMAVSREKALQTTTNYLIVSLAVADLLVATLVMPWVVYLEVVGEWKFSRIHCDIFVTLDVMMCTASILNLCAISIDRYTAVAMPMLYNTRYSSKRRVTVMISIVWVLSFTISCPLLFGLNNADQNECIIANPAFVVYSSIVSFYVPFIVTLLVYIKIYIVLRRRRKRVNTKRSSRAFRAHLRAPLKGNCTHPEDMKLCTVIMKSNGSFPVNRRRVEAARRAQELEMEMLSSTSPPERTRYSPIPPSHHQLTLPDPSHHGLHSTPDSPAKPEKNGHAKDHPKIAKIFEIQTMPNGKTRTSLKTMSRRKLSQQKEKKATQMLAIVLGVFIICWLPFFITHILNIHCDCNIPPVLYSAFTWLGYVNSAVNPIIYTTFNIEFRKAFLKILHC
Summary of the method: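 Human DRD2 antagonist qHTS measuring cAMP by HTRF. The cells are exposed to compound for 10 min, then to NKH477 (200 nM) and quinpirole (12 nM) for 30 min at RT, with Ro20-1724 (0.1 mM) present throughout.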

[15] = molecular target: Gonadotropin-releasing hormone receptor (Homo sapiens) (UniProt P30968); assay: Human gonadotropin-releasing hormone receptor (GnRHR) small molecule agonists, calcium flux assay in GnRHR-HEK293 cells (AID 1920063); also: nearly all actives have a fitted effect of over 35% in size
Chain of Gonadotropin-releasing hormone receptor (Homo sapiens) (P30968 whole entry, looked up): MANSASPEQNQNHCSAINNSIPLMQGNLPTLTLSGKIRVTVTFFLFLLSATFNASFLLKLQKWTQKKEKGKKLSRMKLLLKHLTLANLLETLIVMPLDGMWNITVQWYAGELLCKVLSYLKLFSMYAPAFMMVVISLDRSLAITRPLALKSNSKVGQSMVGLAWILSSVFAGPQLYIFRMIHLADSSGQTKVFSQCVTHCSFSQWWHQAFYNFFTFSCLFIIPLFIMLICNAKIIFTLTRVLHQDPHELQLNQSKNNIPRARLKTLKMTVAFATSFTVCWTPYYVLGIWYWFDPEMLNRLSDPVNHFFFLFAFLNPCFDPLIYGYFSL
Summary of the method: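 Intracellular calcium rise is the read-out: engineered human GnRHR HEK293 cells, dye-loaded, are exposed to DMSO-dissolved compounds and fluorescence at Ex/Em 480/540 is tracked for 3 min.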

[16] = cAMP Responsive Elements (CRE) small molecule agonists, cell-based qHTS assay (AID 1963590)
Summary of the method: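 Compound exposure lasted 3 h at 37 C/5% CO2 in CRE-bla HEK 293T cells grown in assay medium with 10% dialyzed FBS and 25 mM HEPES. Reporter signal came from LiveBLAzer B/G FRET substrate, 2 h, room temperature.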

[17] = molecular target: D(2) dopamine receptor (Homo sapiens) (UniProt P14416); assay: Dopamine D2 receptor (DRD2) small molecule agonists, cell-based qHTS assay (AID 1963594); also: nearly all actives have a fitted effect of over 35% in size
Summary of the method: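 HEK293 cells stably expressing human DRD2, pre-treated with PDE inhibitor Ro20-1724 (0.1 mM final) and compound 10 min at room temperature, then stimulated with NKH477 (200nM […]) for 30 min. cAMP read by HTRF (665/620 nm).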

[18] = molecular target: 5-hydroxytryptamine receptor 2A (Homo sapiens) (UniProt P28223); assay: 5-hydroxytryptamine receptor 2A (HTR2A) small molecule agonists, cell-based qHTS assay (AID 1963587); also: nearly all actives have a fitted effect of over 30% in size; also: potency is read from the fitted curve at half-maximal effect
Summary of the method: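 CHO cells stably expressing human HTR2A, plated 18 h, loaded with calcium dye 1 h at 37 C. Agonist mode: compounds added and intracellular calcium fluorescence recorded kinetically for 2 min at 1 sec intervals.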

[19] = cAMP Responsive Elements (CRE) small molecule antagonists, cell-based qHTS assay (AID 1963591; active = well fitted inhibition curve with a large enough effect in the signal ratio in the repeat runs, not every such curve was filed as active; the % refers to the signal ratio)
Summary of the method: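 Stimulation used NKH477 at a final 0.25 uM for 3 h in compound-treated CRE-bla HEK293T cells, seeded 18 h beforehand. Reporter activity was measured with LiveBLAzer B/G FRET substrate after 2 h at room temperature.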

[20] = molecular target: Beta-2 adrenergic receptor (Homo sapiens) (UniProt P07550); assay: Adrenergic beta2 receptor (ADRB2) small molecule agonists, cell-based qHTS assay (AID 1963593);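 also: CHO cells stably overexpressing human ADRB2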
Summary of the method: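 CHO cells stably over-expressing ADRB2 were plated overnight at 37C, then dosed with compounds plus a stimulation mix containing 100uM IBMX and 25uM Ro-20-1724 for 0.5hr at room temperature. cAMP was measured by HTRF competition, 1hr.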

## OCCN1CCN(CC/C=C2/c3ccccc3Sc3ccc(C(F)(F)F)cc32)CC1
[1]
  Potency: inactive
[2]
  Potency: inactive
[3]
  Potency: inactive
[4]
  Potency: inactive
[5]
  Potency: inactive
[6]
  Potency: inactive
[7]
  Potency: inactive
[8]
  Potency: inactive
[9]
  Potency: inactive
[10]
  Potency: 0.13 µM (active)
[11]
  Potency: 3.65 µM (active)
[12]
  Potency: inactive
[13]
  Potency: inactive
[14]
  Potency: 0.168 µM (active)

## CCCCCCCCOC(=O)c1ccc(O)cc1
[1]
  Potency: inactive
[15]
  Potency: inactive
[3]
  Potency: inactive
[7]
  Potency: inactive
[10]
  Potency: inactive
[11]
  Potency: inactive
[12]
  Potency: inactive
[16]
  Potency: inactive
[13]
  Potency: inactive
[17]
  Potency: inactive
[14]
  Potency: inactive

## O=C1CCCCCN1SSN1CCCCCC1=O
[1]
  Potency: 24.3 µM (active)
[15]
  Potency: inactive
[3]
  Potency: inactive
[4]
  Potency: inactive
[5]
  Potency: inactive
[6]
  Potency: inactive
[7]
  Potency: inactive
[8]
  Potency: inactive
[10]
  Potency: inactive
[18]
  Potency: inactive
[11]
  Potency: inactive
[12]
  Potency: inactive
[19]
  Potency: inactive
[13]
  Potency: inactive
[17]
  Potency: inactive
[14]
  Potency: inactive

## CN[C@H]1CC[C@@H](c2ccc(Cl)c(Cl)c2)c2ccccc21
[1]
  Potency: inactive
[2]
  Potency: inactive
[3]
  Potency: inactive
[4]
  Potency: inactive
[5]
  Potency: inactive
[6]
  Potency: inactive
[7]
  Potency: inactive
[8]
  Potency: inactive
[9]
  Potency: inactive
[19]
  Potency: inactive
[13]
  Potency: inactive
[17]
  Potency: inactive
[14]
  Potency: 15 µM (active)

## Oc1ccc(Cl)cc1C1CCCC1
[1]
  Potency: inactive
[15]
  Potency: inactive
[3]
  Potency: inactive
[4]
  Potency: inactive
[5]
  Potency: inactive
[6]
  Potency: 36.3 µM (active)
[9]
  Potency: inactive
[10]
  Potency: inactive
[12]
  Potency: inactive
[13]
  Potency: inactive
[17]
  Potency: inactive
[14]
  Potency: 61.1 µM (active)

## CC[C@H]1CC[C@H](NCc2cc3c(cc2OC)[C@H]2C[C@H]2C(=O)N3C)[C@H](c2ccccc2)N1
[1]
  Potency: 30.6 µM (active)
[15]
  Potency: inactive
[3]
  Potency: inactive
[4]
  Potency: inactive
[5]
  Potency: inactive
[6]
  Potency: inactive
[10]
  Potency: inactive
[18]
  Potency: inactive
[11]
  Potency: 0.0472 µM (active)
[12]
  Potency: inactive
[19]
  Potency: inactive
[13]
  Potency: inactive
[17]
  Potency: inactive
[14]
  Potency: inactive

## C#C[C@]1(O)CC[C@H]2[C@@H]3CCc4cc(OC5CCCC5)ccc4[C@H]3CC[C@@]21C
[1]
  Potency: inactive
[15]
  Potency: inactive
[3]
  Potency: inactive
[4]
  Potency: inactive
[5]
  Potency: inactive
[7]
  Potency: inactive
[8]
  Potency: inactive
[9]
  Potency: inactive
[10]
  Potency: inactive
[18]
  Potency: inactive
[12]
  Potency: inactive
[19]
  Potency: inactive
[13]
  Potency: inactive
[20]
  Potency: inactive

## CCC(C)(C)c1cc(O)c(C(C)(C)CC)cc1O
[1]
  Potency: 4.86 µM (active)
[2]
  Potency: inactive
[3]
  Potency: inactive
[4]
  Potency: inactive
[5]
  Potency: inactive
[6]
  Potency: inactive
[7]
  Potency: inactive
[8]
  Potency: inactive
[9]
  Potency: inactive
[18]
  Potency: 4.9 µM (active)
[12]
  Potency: inactive
[16]
  Potency: inactive
[19]
  Potency: inactive
[13]
  Potency: inactive
[20]
  Potency: inactive
[17]
  Potency: inactive
[14]
  Potency: inactive
